The record followed here is PubChem BioAssay AID504941 (Broad Institute, 2011).

Hit rate of the full screen: of about 1,200 compounds, about 170 (14%) were called active. A selection follows. Potency and affinity values are given separately. A number with no mark means an inactive call. No rule for the calls is given here.

The test is described as follows: twin-arginine translocation blockade, bacterial reporter – cherry-pick, set 2, plate reader, dose response (AID 504941). As to conditions: E. coli Tat transport reporter; series mostly up to 38 µM; activity change, negative = inhibition: at the top concentration.
For `Cc1ccc(C(=O)N2CCCC(CCC(=O)NCc3ccc(F)c(F)c3)C2)cn1` (stereo not given), the “activity change, negative = inhibition” value was -11.3%. Turning to `CCCc1cc(=O)oc2cc(OCC(=O)N(C)C)c(Cl)cc12`, the “activity change, negative = inhibition” value was 13.6%.

Consider `C#CCNC(=O)C1=C[C@H](c2csc3ccccc23)[C@@H](CCCO)[C@H](OCC)O1`, for which the “activity change, negative = inhibition” value is 3.86%.

In the case of `COc1cc(OC)cc(C(=O)N(CN2CCCC2=O)c2ccccc2OC)c1`, the “activity change, negative = inhibition” value was -1.04%. Then `CCOCCCNC(=S)NCCNc1nc2ccc(C)cc2cc1C#N`, with -5.46%; and `Cc1ccsc1C1C(C#N)=C(N)OC2=C1C(=O)CC(C)C2` (stereo not given), with 11.4%; and `CC(=O)N(Cc1ccc(F)cc1)c1cccc(C)c1C`, with -14.8%. The result for `Cc1ccc(NC(=O)C(c2ccc(Cl)cc2)N2CCCCC2)cc1` (stereo not given) reads -1.59%; that for `Cc1cc(C)n2nc(SC(C)C(=O)N3CC(C)OC(C)C3)nc2n1` (stereo not given), -4.69%; that for `Cc1cc(C(=O)N2CCN(c3ccccc3)CC2)no1`, 3.1%. Then `CC1=C(C#N)C(c2cn(-c3ccccc3)nc2-c2cccs2)C(C#N)=C(C)N1`, with 24.9%; and `Cc1nc2ncnn2c(C)c1CCC(=O)N1CCCCC1`, with 4.61%; and `CCNC(=O)OCC12CC3CC(CC(C3)C1)C2`, with 2.46%. On to `CCOc1ccccc1NC(=O)NCc1ccc2c(c1)OCO2`, for which the “activity change, negative = inhibition” value is 21.1%.

As to `O=C1CN(C(=O)COC(=O)c2cc(S(=O)(=O)N3CCOCC3)ccc2Cl)c2ccccc2N1`, the “activity change, negative = inhibition” value is 15.5%. Then `Cc1ccc(-c2n[nH]c3c2C(c2ccccc2)N(c2ccc(C(=O)O)cc2)C3=O)cc1` (stereo not given), with -5.26%. The result for `COc1ccc(CN2CCN(C(=O)C3CCC(CNS(=O)(=O)c4ccccc4)CC3)CC2)c(OC)c1OC` (stereo not given) reads 6.45%. For the compound `Cc1nn(-c2ccccc2)c2nc3c(cc12)C(=O)CCC3`, the “activity change, negative = inhibition” value is 16.6%. Then `COc1ccc(-n2c(Cc3cccn3C)nnc2SCC(=O)Nc2ccc(C(C)=O)cc2)cc1`, with 17.2%; and `CC(=O)c1ccc(NC(=O)CSc2nc(N3CCOCC3)nc(N3CCOCC3)n2)cc1`, with -10.8%.

For `Cc1ccc(-c2nc3ccccc3s2)cc1NC(=S)NC(=O)c1cccc2ccccc12`, the “activity change, negative = inhibition” value was 9.11%.

Regarding `COc1ccc(-c2nc3ccccc3o2)cc1NC(=O)c1ccc(Br)o1`, the “activity change, negative = inhibition” value is 9.12%. Then `Cc1cc(NC(=O)C2CC2)ccc1NC(=O)c1cccs1`, with 2.3%; and `CC1=NN(c2ccccc2)C(=O)C1c1ccccc1` (stereo not given), with 23.5%; and `O=C(NCCOC(=O)c1cccs1)c1cccnc1`, with -2.94%. On to `CCOC(=O)CNS(=O)(=O)Cc1ccccc1`, for which the “activity change, negative = inhibition” value is 7.82%. On to `CCOC(=O)CNC(=O)c1ccccc1`, for which the “activity change, negative = inhibition” value is 4.19%. The result for `Cc1cc2ncn(CCOc3ccccc3)c2cc1C` reads -9.86%. Then `COc1ccc(/C=C(/NC(=O)c2cccc([N+](=O)[O-])c2)C(=O)O)cc1OC`, with 2.13%; and `CC(C)(C)OC(=O)N(CCc1ccccc1)Cc1cccc(OCc2cccc(NC(=O)/C=C/c3ccccc3)c2)c1`, with 23.8%; and `O=C(Nc1cccnc1Cl)c1noc2c1CCc1ccccc1-2`, with -13.1%.

In the case of `Cc1ccc(CN(C(=O)c2sc3ccccc3c2Cl)C2CCS(=O)(=O)C2)cc1` (stereo not given), the “activity change, negative = inhibition” value is 5.46%. The result for `COc1ccccc1-n1nc(C(=O)Nc2ccc3c(c2)OCO3)c2ccccc2c1=O` reads 26.9%. For the compound `C=CCNC(=O)c1ccccc1NC(=O)Nc1ccccc1`, the “activity change, negative = inhibition” value was 9.76%. Then `COCCN(C(=S)Nc1c(C)cc(C)cc1C)C(C)c1cccnc1` (stereo not given), with 6.68%.

Turning to `CCOC(=O)Cc1c[nH]c2ccc([N+](=O)[O-])cc12`, the “activity change, negative = inhibition” value was 2.39%. The result for `CCOCCCNC(=O)c1ccc(Cn2c(=S)[nH]c3c([nH]c4ccc(OC)cc43)c2=O)cc1` reads 25.4%; that for `O=C(/C=C/c1ccccc1)Nc1cc(S(=O)(=O)N2CCOCC2)ccc1N1CCCC1`, 12.8%; that for `COc1ccc(N=C2SC(C(=O)O)CC(=O)N2Cc2ccc(OC)c(OC)c2)cc1` (stereo not given), 2.87%.

With `CNC(=O)C1CCN(S(=O)(=O)c2c(C)noc2/C=C/c2cccc(OC)c2)CC1`, the “activity change, negative = inhibition” value is 22.2%.

Turning to `COc1cc(/C=N/NC(=O)c2ccccn2)ccc1OC(=O)c1ccc(Br)cc1`, the “activity change, negative = inhibition” value was 31.3%.

For `COc1ccc([N+](=O)[O-])cc1/C=N/NC(=O)Cc1ccccc1`, the “activity change, negative = inhibition” value is 10.8%. Then `C=CCNC(=S)Nc1cccc2[nH]ncc12`, with 4.33%; and `O=C(O)c1cn(-c2ccc(F)cc2)c2cc(N3CCNCC3)c(F)cc2c1=O`, with -53.8%.

Consider `CN1C2CCC1CC(NS(=O)(=O)c1cc(Cl)c(Cl)cc1Cl)C2` (stereo not given), for which the “activity change, negative = inhibition” value is 15.7%. The result for `CCCCSc1nc2c(c(=O)[nH]c(=O)n2C)n1CCc1ccccc1` reads -19.5%.

Turning to `O=C(CCc1nc2ccccc2c(=O)[nH]1)OCC(=O)c1cccc(Cl)c1`, the “activity change, negative = inhibition” value is -12.3%.

On to `COc1ccc(S(=O)(=O)N2CCOCC2)cc1NC(=O)c1ccc2c(c1)OCO2`, for which the “activity change, negative = inhibition” value was -13.2%. `CCOc1ccc(S(=O)(=O)N2CCCCC2)cc1NC(=O)CN1C(=O)NC(CC)(c2ccccc2)C1=O` (stereo not given): the “activity change, negative = inhibition” value was -7.52%. Then `Cc1c(C)c2c(C)nn(-c3ccccc3)c2[nH]c1=O`, with -0.775%; and `CC(C)(C)c1nn2cnnc2n(/N=C/c2cccc3ccccc23)c1=O`, with 24.3%; and `CCOC(=O)c1c(N/C=C(\C#N)c2nc(-c3ccc(OC(C)=O)cc3)cs2)sc2c1CCC2`, with 12.3%. Then `CCc1nc2cc3sc(CC)nc3cc2s1`, with 15.8%; and `Cc1ccc(C(=O)Nc2nc(C)c(C(=O)Nc3ccc4c(c3)CCC4)s2)cc1`, with 15.6%. The result for `CC(C)c1ccc(NC(=O)c2snc3ccc(Cl)cc23)cc1` reads -3.4%.
